This is a sample that favours compounds with a hit; in the whole collection about 19% have one here.
IL1B secr inh = blocks inflammasome-driven IL-1 beta release. activity change, % at 57.5 µM. actives 4.7% (n = 360,000). THP-1 LPS/ATP IL-1B secretion, AlphaLISA, 16 h; stronger effect = lower value. AID 743279; in the data active = activity change below about -50%; inconclusive = mostly about -30% to -49%
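THP-1 cells pretreated 1 hr with compounds (up to 57.5 uM final), then stimulated with LPS (250 ng/mL final) plus ATP (1.25 mM final); secreted IL-1B measured by AlphaLISA after 16 hr, decreased signal indicating inhibition.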
TDP1 cell noCPT = qHTS for Inhibitors of human tyrosyl-DNA phosphodiesterase 1 (TDP1): qHTS in cells in absence of CPT; DT40 Tdp1-/- hTDP1 cells, no CPT, ATP luminescence, 48 h; Potency, µM (series often up to 46.2 µM), without a hit: at the top dose activity change, negative = growth inhibition, hits mostly inhibitors; actives 15% (n = 420,000); also: potency is read from the fitted curve at half-maximal effect; nearly all actives have a fitted effect of over 55% in size
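Stably hTDP1-transfected Tdp1-null chicken DT40 cells were treated with library compounds minus camptothecin and grown for at least 48 hr at 37 °C, after which cellular ATP was quantified by luminescence.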
TDP1 cell CPT = growth inhibition of DT40 Tdp1-/-;hTDP1 cells with camptothecin (screen for TDP1 inhibitors); chicken DT40 Tdp1-/-;hTDP1 cells + 20 nM CPT, ATP luminescence, 48 h; Potency, µM (doses to about 46.2 µM), inactives show top-dose activity change, negative = growth inhibition, hits mostly inhibitors; actives 12% (n = 420,000); AID 686979; also: potency is read from the fitted curve at half-maximal effect; nearly all actives have a fitted effect of over 55% in size
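Cell growth measured by CellTiter-Glo luminescence after a minimum 48 h, 37 C compound exposure with 20 nM CPT in Tdp1-knockout DT40 cells stably expressing hTDP1, seeded 400/well; qHTS titration format.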
HT1080 IDH1KD tx = toxicity to HT-1080 IDH1 knockdown cells (counter line). AID 686971. actives 2% (n = 360,000). HT-1080 IDH1 knockdown viability, ATP luminescence, 48 h. Potency, µM (highest dose often 46.1 µM), for inactives: at the top dose activity, negative = toxicity, usual class: cytotoxic;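 also: potency is read from the fitted curve at half-maximal effect; 0% = DMSO wells and -100% = cell-free medium wells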
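Cytotoxicity counter-line: IDH1KD HT-1080, 48 h, CellTiter-Glo. Curves classed by r2, magnitude and activity.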
HT1080-NT tox = kills 2HG-producing HT-1080-NT fibrosarcoma cells | HT-1080-NT fibrosarcoma viability, CellTiter-Glo ATP luminescence, 48 h | Potency, µM (top dose mostly 46.1 µM), for the others: top-dose activity, negative = less viability, most hits filed as cytotoxic | actives 1.6% (n = 360,000);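 also: NT is the 2HG producing partner of a matched IDH1 knockdown line; potency is read from the fitted curve at half-maximal effect; 0% = DMSO-treated cells and -100% = media-only wells without cells; nearly all actives have a fitted effect of over 55% in size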
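Viability by CellTiter-Glo luminescence after 48 h compound exposure at 37C of HT-1080-NT cells (750/well, RPMI, 5% FBS). % activity scaled between DMSO wells and medium-only wells, then curve-fitted and categorized by curve class.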
* = called active by the depositor; ? = inconclusive; / = no result shown; [ ] = dose if it differs, or a comment. Unless noted, calls follow the shape of the dose curve; as a rule, active = well fitted curve in the direction sought with a large enough effect; inconclusive = small, poorly fitted or top-dose-only effect, or another doubt; inactive = no such curve, though single readings can be large; an effect the other way counts as inactive or inconclusive. Unless noted, % is scaled to controls: 0 for no effect and ±100 for the full control effect.

SMILES	IL1B secr inh	TDP1 cell noCPT	TDP1 cell CPT	HT1080 IDH1KD tx	HT1080-NT tox
Cc1cc(SCNC(=O)c2ccccc2)nc(C(C)C)n1	14.7	-18.3%	-11.0%	-0.2%	6.3%
Cc1nc2c(-c3ccc(F)cc3)c(C)nn2c(C)c1CCC(=O)NCCN1CCOCC1	23.1	-11.7%	-7.0%	-3.1%	0.0%
Cc1csc(C(C)N(C)C(=O)c2cc(NC(=O)C3CCC3)c3c(c2)nc(-c2ccncc2)n3C)n1 (stereo unspecified)	/	6.3%	8.5%	/	/
CSc1ccccc1NC(=O)c1noc(C)c1[N+](=O)[O-]	-3.0	-24.0%	-20.0%	0.0%	-1.2%
OCCCN=c1cc(-c2ccccc2)oc2ccc(Cl)cc12	-102.3*	18.4µM*	?	?	?
COc1ccc(NC(=O)CSc2ccccc2)c([N+](=O)[O-])c1	-10.4	29.1µM*	-1.4%	-1.3%	?
Cc1ccc(C)c2nc3sc(C(=O)N4CCOCC4)c(N)c3cc12	52.8	?	?	3.26µM*	4.11µM*
Cc1cnc(C)c(-c2cccc3c2OC(CNC(=O)C2(c4ccc(Cl)cc4)CC2)C3)n1 (stereo unspecified)	/	20.6µM*	-13.8%[9.04 µM]	/	/
CCCNC(=O)c1nn2c(C(F)(F)F)cc(-c3ccccc3)nc2c1Cl	-15.3	?	?	-17.8%	?
O=C1COc2ccc(C(=O)CSc3nnc(Cc4cccs4)n3-c3ccc(Cl)cc3)cc2N1	0.4	18.4µM*	18.4µM*	?	8.7%[9.24 µM]
COc1ccccc1N1CCN(c2ncc3c(n2)CCN(Cc2ccccc2C)C3)CC1	/	5.3%	-12.3%	/	/
CCC1(C)C(Nc2c(C)cccc2C)=NC(=S)N1c1ccc(NC(C)=O)cc1 (stereo unspecified)	16.9	-1.8%	-8.2%	2.7%	1.5%
Cc1cnc(C)c(-c2ccc(F)c3c2OC(CNC(=O)/C=C/c2cccs2)C3)n1 (stereo unspecified)	/	20.6µM*	?	/	/
N#Cc1ccc(CSc2nnc(-c3ccccn3)n2-c2ccccc2)cc1	-17.6	?	?	-2.6%	-1.3%
COc1ccc(-c2csc(NC(=O)CSC(C)C(=O)Nc3cc(C)on3)n2)cc1OC (stereo unspecified)	16.2	10.3µM*	18.4µM*	5.0%	1.6%
Cc1ccsc1CN1CCc2nnc(CCNC(=O)c3ccc(F)cc3)n2CC1	/	-9.7%	5.0%	/	/
O=C(CCNS(=O)(=O)c1ccc2c(c1)CCN2C(=O)C1CC1)N1CCN(c2ccc(F)cc2)CC1	/	9.2µM*	3.26µM*	/	/
Cc1cc(Br)cn2c(Cc3ccccc3)c(-c3ccc(C#N)cc3)nc12	-2.9	?	18.4µM*	-22.3%	-28.4%
CCCC(=O)N1CCN(c2ccc(NC(=O)c3cc4ccccc4o3)cc2Cl)CC1	-110.9*	3.66µM*	3.26µM*	20.6µM*	18.4µM*
Cn1ccnc1C(=O)c1ccc(Cl)c(S(=O)(=O)N2CCOCC2)c1	34.5	-15.8%	15.0%	-0.7%	2.6%
CC(NC(=O)C1CCN(C(=O)c2ccc(-n3ccc4ccccc43)s2)CC1)c1ccccc1 (stereo unspecified)	/	18.4µM*	?	/	/
O=C(CCNC(=O)C1CCN(S(=O)(=O)c2ccc(F)cc2)CC1)NCc1ccccn1	-2.5	-0.1%	1.4%	12.9%	5.9%
COc1ccc(-c2noc(CCCC(=O)NC3CCCCC3)n2)cc1	-28.8	23.1µM*	20.6µM*	?	-25.8%
O=C(C[C@@H]1C/C=C\C[C@@H](NC(=O)OCC2c3ccccc3-c3ccccc32)C(=O)OC[C@@H](Cc2ccccc2)NC1=O)NCCO	34.0	9.2µM*	7.31µM*	-2.4%	-1.5%
Cc1cc(C)c(S(=O)(=O)N2CCCOC2CNC(=O)C(=O)NCc2ccco2)c(C)c1 (stereo unspecified)	-2.2	-2.5%	6.5%	11.1%	10.1%
CC(=O)c1ccc2c(c1)CCN2	-4.4	-3.1%	2.0%	1.6%	-1.3%
